Assay in all cases: NCI-60 one-dose screen, 48 h (100 = growth as untreated, 0 = no growth, -100 = all killed)
Holding throughout (details): 10 µM unless noted

Assay [1] has as its system SK-MEL-2 melanoma.
In assay [2] the test system is EKVX NSCLC.
Assay [3] relates to SN12C renal.
In assay [4] the test system is UO-31 renal.
Assay [5] relates to TK-10 renal.
For assay [6], the system named is ACHN renal.
The test system of assay [7] is CAKI-1 renal.
Assay [8] relates to CCRF-CEM leukemia.
Assay [9] relates to MOLT-4 leukemia.
Assay [10] concerns SR leukemia.
Assay [11] deals with RPMI-8226 leukemia.
For assay [12], the system named is OVCAR-8 ovarian.
Assay [13] has as its system OVCAR-4 ovarian.
In assay [14] the test system is SK-OV-3 ovarian.
Assay [15] deals with OVCAR-3 ovarian.
Assay [16] has as its system HS 578T breast.
In assay [17] the test system is A498 renal.
Assay [18] has as its system OVCAR-5 ovarian.
Assay [19] concerns IGROV1 ovarian.
Assay [20] relates to NCI/ADR-RES ovarian.

10 molecules from PubChem BioAssay (NCI) can be followed below.

Each structure is given as a SMILES string. About 83,000 compounds went through this panel and 20% of them were active in at least one assay; those are over-represented in the sample as a whole.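 Cells were grown in 96-well plates and exposed to the test compound at a single concentration for 48 hours; results are reported as percent growth, with values below 10 considered active.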 Unmarked numbers belong to inactive results. Active and inactive are the calls of the source.

On to `Cc1ccc(NC(=O)c2cc(NCc3cc(O)ccc3O)ccc2O)cc1`, for which the growth was 82.8% in assay [1]; 98.7% in assay [2]; 86.1% in [3]; 58% in assay [4]; 102% in [5]; 100% in assay [6]. Moreover, the growth in assay [7] was 107%; in assay [8] it was 26.4%; in assay [9], 69.7%; in [10], 20.3%; in assay [11], 20.2%; in assay [12] it was 81.8%. Moreover, the growth in assay [13] was 89.1%; in assay [14], 98.6%; in assay [15], 71%; in assay [16], 86.4%.
As for `CCOC(=O)c1ccc2c(c1)[n+](=O)c(C(=O)c1ccc3ccccc3c1)c(C(F)(F)F)n2[O-]`, the growth in [1] was -83.5% (active); in [2], -56.8% (active); in [3], -99.2% (active); in assay [4], -96% (active); in assay [5] it was -89.7% (active); in assay [6], -100% (active). Besides, the growth in [7] was -93.8% (active); in assay [17] it was -62.4% (active); in [11], -66.8% (active); in assay [12], 3.25% (active); in assay [18], -98.5% (active); in assay [13] it was -65.8% (active). For the same molecule, the growth in assay [14] was -100% (active); in assay [19], -82.9% (active); in [15] it was -99.6% (active); in assay [16], -45.7% (active); in [20], -86.4% (active).
`C/C(=N\NC(=O)CSc1nc2ccccc2c(=O)n1CCc1ccc(S(N)(=O)=O)cc1)c1ccc(Br)cc1`: the growth in [1] is 80.4%; in assay [2] it was 88.2%; in assay [3], 92.2%; in assay [4] it was 78.3%; in [5], 106%; in assay [6], 93.6%. Moreover, the growth in assay [7] is 79.8%; in assay [8], 76.7%; in assay [9], 55.3%; in assay [10], 51.1%; in [11], 49.7%; in assay [12], 34.6%. The growth in assay [18] was 111%; in assay [13] it was 71.3%; in [14] it was 96.4%; in assay [19], 100%; in assay [15], 128%; in assay [16], 90.8%. Moreover, in [20], the growth is 79.1%.
Take `CCOC(=O)c1cnc(SCC)nc1SC#N`: the growth in assay [1] is 96.1%; in [2], 99.8%; in assay [3], 95.7%; in assay [4] it was 95.2%; in assay [5], 84.3%; in [6] it was 71.3%. Also, the growth in [7] is -65.3% (active); in assay [17], 106%; in assay [12] it was 96.8%; in [18] it was 94%; in assay [14], 115%; in assay [19] it was 98.7%. Moreover, the growth in assay [15] is 87.3%; in assay [16] it was 121%; in [20], 100%.
For `CC(C)CC(=O)C(CCc1ccccn1)C(C)C` (centres undefined), the growth in [1] was 103%; in [2], 99.4%; in assay [3] it was 107%; in assay [4], 103%; in assay [5], 102%; in assay [6] it was 101%. Further, the growth in assay [7] is 79%; in assay [8], 97.2%; in assay [9], 108%; in assay [10], 108%; in assay [11], 95.8%; in [12], 105%. Moreover, the growth in assay [13] is 111%; in assay [14] it was 120%; in assay [19], 114%; in assay [15] it was 118%; in [16] it was 97.8%; in assay [20], 102%.
For `O=S(=O)(Nc1ccc2ccccc2c1)N1CCCCC1`, the growth in assay [1] is 8.41% (active); in [2] it was 81%; in assay [3], 81.9%; in [4], 25%; in [5], 86.8%; in assay [6], 63.7%. The growth in assay [7] was 44%; in [17] it was 27%; in assay [10] it was 38.1%; in [11], 82.4%; in assay [12], 68.2%; in assay [18] it was 79.1%. Also, the growth is 85.1% in [13]; 52% in assay [14]; 36.3% in assay [19]; 53.2% in assay [15]; 47.5% in assay [16]; 6.41% (active) in assay [20].
Turning to `N/N=C(\C(=N\N)c1ccccc1)c1ccccc1`, the growth in assay [1] is 98.7%; in [2], 94%; in assay [3], 88.9%; in assay [4], 73.6%; in [5], 98.8%; in assay [6] it was 104%. For the same molecule, the growth is 99.9% in [7]; 76.1% in assay [17]; 77.2% in assay [10]; 104% in assay [12]; 102% in assay [18]; 77.3% in assay [13]. The growth in [14] is 99.4%; in assay [19], 96.8%; in assay [15] it was 112%; in assay [16], 108%; in [20] it was 102%.
`CC(C)[C@@]12C[C@@H](OC(=O)C3CO3)[C@@](C)(O1)[C@@H]1CC[C@@H](C)[C@H]1[C@@H]2OC(=O)/C=C/c1ccccc1` (some centres undefined): the growth in assay [1] is 87.9%; in assay [2], 82.3%; in [3] it was 58.6%; in [4] it was -3.56% (active); in assay [5], 119%; in [6], 5.97% (active). Besides, the growth in assay [7] was 51.7%; in assay [8], 88.5%; in [9], 79.9%; in [10] it was 74.6%; in assay [11], 89.1%; in assay [12], 22.4%. For the same molecule, the growth in assay [18] is 100%; in [13], 111%; in [14] it was 76.9%; in assay [19] it was 74.6%; in assay [15], 90.4%; in [16], -21.2% (active). The growth in assay [20] is 59.4%.
With `O=C1OCC2=C1C(c1ccccc1)c1cc3c(cc1N2CCO)OCO3` (centres undefined), the growth is 14.6% in assay [1]; 35.4% in [2]; 39% in assay [3]; 43.9% in assay [4]; 63.4% in assay [5]; 36.5% in [6]. Moreover, the growth in assay [7] was 35.8%; in [17], 6.06% (active); in assay [11], 46.4%; in assay [12], 63.3%; in [18], 46.8%; in assay [13], 52%. Also, the growth in assay [14] was 6.79% (active); in assay [19] it was 39.5%; in assay [15] it was 3.99% (active); in assay [16], 23.1%; in [20], -20.4% (active).
On to `O=C(CC(=O)c1cccc(Cl)c1)c1cccc(Cl)c1`, for which the growth is 60.4% in assay [1]; 20.5% in assay [2]; 23.2% in [3]; 42.7% in assay [4]; 46.6% in assay [5]; 31.2% in assay [6]. The growth is 23.4% in [7]; 11.4% in assay [8]; 21.7% in assay [9]; 2.96% (active) in [10]; 21.9% in [12]; 46.8% in assay [18]. The growth in assay [13] was 42%; in assay [14], 47.5%; in assay [19] it was 34.1%; in [15], 32%; in assay [16], 73.6%; in assay [20], 8.52% (active).
